{"source": "paper PMC4336329", "about": "(PLoS ONE, 2015)", "note": "Hit rate of the full screen: of about 310,000 compounds, about 14,000 (4.5%) showed an effect of 50% or more. Effects have a minus sign here. The full list was thinned out, with strong results kept by preference.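 Also: peak tail current of the secondary pulse compared with the same well before compound.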"}
{"target": "human ether-à-go-go-related gene (hERG) potassium channel (human, UniProt Q12809)", "sequence (Q12809 whole entry, looked up)": "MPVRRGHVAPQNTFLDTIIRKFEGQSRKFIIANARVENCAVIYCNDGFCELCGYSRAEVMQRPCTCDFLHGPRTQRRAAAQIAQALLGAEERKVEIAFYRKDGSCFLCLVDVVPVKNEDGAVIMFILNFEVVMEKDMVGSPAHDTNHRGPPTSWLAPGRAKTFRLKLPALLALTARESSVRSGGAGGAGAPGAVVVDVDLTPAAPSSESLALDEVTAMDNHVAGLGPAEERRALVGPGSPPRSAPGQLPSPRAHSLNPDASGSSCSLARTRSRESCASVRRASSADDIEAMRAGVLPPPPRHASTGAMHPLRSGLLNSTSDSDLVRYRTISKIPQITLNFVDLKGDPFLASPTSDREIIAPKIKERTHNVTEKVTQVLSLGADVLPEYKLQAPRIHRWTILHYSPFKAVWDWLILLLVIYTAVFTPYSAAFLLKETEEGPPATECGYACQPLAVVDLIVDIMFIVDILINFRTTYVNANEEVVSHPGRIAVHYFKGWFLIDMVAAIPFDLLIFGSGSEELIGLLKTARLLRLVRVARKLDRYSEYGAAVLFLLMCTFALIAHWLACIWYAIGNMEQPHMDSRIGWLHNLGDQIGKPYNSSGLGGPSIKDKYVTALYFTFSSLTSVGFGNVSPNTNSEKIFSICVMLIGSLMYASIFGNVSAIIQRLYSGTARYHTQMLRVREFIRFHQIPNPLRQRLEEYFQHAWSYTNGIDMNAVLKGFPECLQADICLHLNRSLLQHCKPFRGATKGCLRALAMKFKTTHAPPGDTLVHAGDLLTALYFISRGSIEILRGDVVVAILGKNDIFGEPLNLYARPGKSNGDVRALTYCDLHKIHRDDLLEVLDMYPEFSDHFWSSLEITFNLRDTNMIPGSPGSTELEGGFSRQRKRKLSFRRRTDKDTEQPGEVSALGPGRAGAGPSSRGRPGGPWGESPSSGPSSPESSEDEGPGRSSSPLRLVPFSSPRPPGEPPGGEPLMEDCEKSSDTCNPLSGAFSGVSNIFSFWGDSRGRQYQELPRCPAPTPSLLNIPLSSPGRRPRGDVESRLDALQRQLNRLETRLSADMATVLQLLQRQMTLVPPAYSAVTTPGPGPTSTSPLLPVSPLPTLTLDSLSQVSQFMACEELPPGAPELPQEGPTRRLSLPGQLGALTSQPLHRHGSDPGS", "experiment": "primary screen, population patch clamp on CHO cells stably expressing hERG; higher = less effect of the substance", "units": {"hERG current change (%, negative = inhibition) at 10uM": "%"}}
{"compound": "CCc1ccc(C(=O)NNC(=O)C2CSC3(C)CCC(=O)N23)cc1", "note": "(stereo not shown)", "hERG current change (%, negative = inhibition) at 10uM": -6.99}
{"compound": "CC(N)C12CC3CC(CC(C3)C1)C2.Cl", "note": "(stereo not shown)", "hERG current change (%, negative = inhibition) at 10uM": 14.1}
{"compound": "CS(=O)(=O)c1ccc(N2CCN(c3ccccn3)CC2)c([N+](=O)[O-])c1", "hERG current change (%, negative = inhibition) at 10uM": -55}
{"compound": "O=C(O)c1ccc(NS(=O)(=O)c2cc(Cl)sc2Cl)cc1", "hERG current change (%, negative = inhibition) at 10uM": 21.3}
{"compound": "Cc1ccc(S(=O)(=O)c2ncccc2[N+](=O)[O-])cc1", "hERG current change (%, negative = inhibition) at 10uM": -64}
{"compound": "C=C[C@H]1CN2CC[C@H]1C[C@@H]2[C@@H](O)c1ccnc2ccccc12", "hERG current change (%, negative = inhibition) at 10uM": -57.1}
{"compound": "N#C/C(=C\\c1ccco1)C(=O)NCc1ccccc1", "hERG current change (%, negative = inhibition) at 10uM": 4.87}
{"compound": "COc1ccc(N(C(C)C(=O)N/N=C/c2cccnc2)S(C)(=O)=O)cc1", "note": "(stereo not shown)", "hERG current change (%, negative = inhibition) at 10uM": -3.44}
{"compound": "CCN1CCc2nc3ccccc3c(C(=O)Nc3ccc(NC(C)=O)cc3)c2C1", "hERG current change (%, negative = inhibition) at 10uM": 10.2}
{"compound": "CCOP(=O)(OCC)C(Nc1ccc([N+](=O)[O-])cc1)c1ccc(Cl)cc1", "note": "(stereo not shown)", "hERG current change (%, negative = inhibition) at 10uM": -76}
{"compound": "COc1ccccc1NC(=O)CCc1c(C)nc2c(-c3ccc(F)cc3)c(C)nn2c1C", "hERG current change (%, negative = inhibition) at 10uM": -20.3}
{"compound": "Cc1cccc(NC(=S)N(CCCN2CCOCC2)Cc2ccccn2)c1", "hERG current change (%, negative = inhibition) at 10uM": -22.3}
{"compound": "CCOc1ccc(/C=C2/C(=O)NC(=O)N(CCc3ccc(F)cc3)C2=O)cc1", "hERG current change (%, negative = inhibition) at 10uM": 8.76}
{"compound": "COc1cccc(N2CCN(C(=O)c3ccc(CS(=O)Cc4ccc(C)cc4)o3)CC2)c1", "note": "(stereo not shown)", "hERG current change (%, negative = inhibition) at 10uM": -11.4}
{"compound": "O=C(CCN1CCN(c2ccccc2)CC1)Nc1nccs1", "hERG current change (%, negative = inhibition) at 10uM": -9.77}
{"compound": "CCn1ncc(Br)c1C(=O)Nc1sc2c(c1C(=O)OC)CCC2", "hERG current change (%, negative = inhibition) at 10uM": -40.8}
{"compound": "CC(=O)Nc1ccc(C(=O)OCC(=O)Nc2ccc([N+](=O)[O-])cc2C(F)(F)F)cc1", "hERG current change (%, negative = inhibition) at 10uM": 7.22}
{"compound": "CC(C)C(c1nnnn1Cc1cccs1)N1CCN(c2ccccc2)CC1", "note": "(stereo not shown)", "hERG current change (%, negative = inhibition) at 10uM": 20}
{"compound": "COC(=O)c1ccc(NC(=O)C23CC4CC(C2)CC(n2cncn2)(C4)C3)cc1", "hERG current change (%, negative = inhibition) at 10uM": -22}
{"compound": "Cc1ccc(SCC(=O)OCC(=O)NC2CCCCCCC2)cc1", "hERG current change (%, negative = inhibition) at 10uM": -4.33}
{"compound": "O=S(=O)(Nc1cccc(-n2cnnn2)c1)c1cccc(Cl)c1", "hERG current change (%, negative = inhibition) at 10uM": 16.2}
{"compound": "Cc1ccc(C(=O)N2CCN(Cc3nc4sc5c(c4c(=O)[nH]3)CCCC5)CC2)cc1", "hERG current change (%, negative = inhibition) at 10uM": -76}
{"compound": "O=c1c2ccccc2nc(CSc2ncnc3nc[nH]c23)n1-c1ccc(Cl)c(Cl)c1", "hERG current change (%, negative = inhibition) at 10uM": 5.27}
{"compound": "COc1ccc(/C(O)=C2/C(=O)C(=O)N(CCN(C)C)C2c2ccc(OC)c(OC)c2)c(C)c1", "note": "(stereo not shown)", "hERG current change (%, negative = inhibition) at 10uM": 11}
{"compound": "CCNC(=O)N1CCN(CCCC(c2ccc(F)cc2)c2ccc(F)cc2)CC1.Cl", "hERG current change (%, negative = inhibition) at 10uM": -82.3}
